Dicer inh: inhibitors of Dicer pre-microRNA processing, primary screen, biochemical, cat-ELCCA, chemiluminescence. Endoribonuclease Dicer (Homo sapiens), Q9UPY3. cat-ELCCA pre-miR-21 Dicer processing; stronger effect = higher value. z-score at 25 µM. hit rate 6% among 47,000. AID 1347074, 2019; in the data active means z-score above about 3, passing the limit was not always enough;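 further: plate controls were vehicle for no effect and no enzyme for full effect; higher signal means more uncleaved substrate so more Dicer inhibition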
The depositor's hits bear a star. Many of the other results were omitted from the sample, so hits are more common in it than they were.

SMILES | Dicer inh
Nc1nc2c(c(=O)[nH]1)C(c1ccc(OCc3ccccc3F)cc1)CC(=O)N2 (stereo not given) | 2.8
Cc1nc2ccc(Br)cc2c(-c2ccccc2)c1C(=O)O | -0.82
C=C(C)Cn1c(CN2CCOCC2)nc2c1c(=O)[nH]c(=O)n2C | -0.35
CCOC(=O)c1sc(SC)c2c1CC/C(=C\N(C)C)C2=O | -7
O=C(O)c1ccc(N2C(=O)c3cccnc3C2=O)cc1 | 4.5*
CCOC(=O)C(C)Oc1ccc2c(C)cc(=O)oc2c1 (stereo not given) | 1.3
CN(NC(=O)c1ccc([N+](=O)[O-])cc1)c1ccc(C(F)(F)F)cc1[N+](=O)[O-] | -0.94
CCOC(=O)c1c(NC(=O)CN(CC)CC)sc2c1CCCC2 | -0.77
C=CCN1C(=O)C(O)(CC(=O)c2ccc3c(c2)OCCO3)c2ccccc21 (stereo not given) | 0.54
Cc1cc(C)c2c(N)c(C(=O)NCc3ccco3)sc2n1 | -1.8
O=S(=O)(c1ccc(NC(=S)NC2CCCCC2)cc1)N1CCCCC1 | 0.42
CCOC(=O)c1c(C)n(-c2ccccc2)c2ccc(OC(=O)c3cccnc3SCC)cc12 | -0.1
O=C(O)c1cc(NCc2ccc3c(c2)OCO3)ccc1N1CCOCC1 | 2.8
O=C(c1nn2c(c1Cl)NC(c1ccc(Br)cc1)CC2C(F)(F)F)N1CCOCC1 (stereo not given) | 3.7*
N#CC(Nc1ccc(Cl)cc1Cl)c1ccccc1 (stereo not given) | -0.34
Cc1ccc(C(=O)C/C(=C\C(=C2\SC(=S)NC2=O)c2ccc(C)cc2)c2ccccc2)cc1 | 0.69
CCOc1ccc(C2C(C(=O)OC(C)C)=C(C)NC3=C2C(=O)CC(c2ccc(OC)cc2)C3)cc1 (stereo not given) | 0.91
Oc1ccc(Oc2ccc(C(F)(F)F)cn2)cc1 | 0.24
Cc1ccnc(-n2c(=S)[nH]c3sc(C)c(C)c3c2=O)c1 | 0.49
CCN(CC)CC(O)Cn1c2ccc(Br)cc2c2cc(Br)cc(Br)c21 (stereo not given) | -0.72
Cc1cc(C)c2nc(Nc3nc(C)cc(=O)[nH]3)nc(C)c2c1 | 1.5
CC(C)Oc1ccccc1C1Nc2ccccc2NC2=C1C(=O)CC(c1ccccc1)C2 (stereo not given) | 5.7*
Cc1ccc(-c2nc3sc(C)c(C)c3c(=O)o2)cc1 | 0.59
COc1ccc(-c2nnn(CC(=O)O)n2)cc1 | 0.61
Nc1ccc(O)c(-c2nc3ccc(N)cc3s2)c1 | -2.9
SMILES | Dicer inh
Cn1c(SCc2nc(-c3ccccc3)no2)nnc1-c1ccco1 | 0.3
CCOC(=O)c1nc[nH]c1C(=O)OCC | 0.53
Cc1ccc2oc(=O)n(Cc3ccc(F)cc3)c2c1 | 0.33
CCOC(=O)c1[nH]c(C)c(C(C)=O)c1C | -1
Clc1ccc2nc(-c3ccc(Cl)c(Cl)c3)cnc2c1 | 0.88
O=C(Nc1cccc(C(F)(F)F)c1)Oc1ccc(F)cc1Cl | 0.94
COC(=O)c1sc(SC)c(C(C)=O)c1C | 0.17
Cc1cccc(OCC(O)Cn2cnc3ccccc32)c1 (stereo not given) | 3.7*
CSc1cc(-c2ccccn2)nc(C(C)(C)C)c1 | 2.3
CC(OC(=O)c1cccc(N2C(=O)C3CC=CC(C)C3C2=O)c1)C(=O)c1ccccc1 (stereo not given) | 0.91
CCO/C=C1/SC(=S)N(c2ccc(C)cc2C)C1=O | -0.96
Cc1cc(N2CCN(CCO)CC2)n2c(nc3ccccc32)c1C#N | 5.3*
Cc1ccc(C(=O)CC(Sc2ccccc2N)c2ccc([N+](=O)[O-])cc2)cc1 (stereo not given) | -2.1
Cc1oc(-c2ccc(Cl)cc2)cc1C(=O)/C=C/N(C)C | 0.59
COc1ccccc1Nc1cc(=O)[nH]c(=O)[nH]1 | 3.6*
Cc1nc2ccccc2n1C1CC(=O)N(c2ccc(F)cc2)C1=O (stereo not given) | 0.57
Cc1ccc(N2C(=O)SC(Nc3ccc(C(=O)O)cc3)C2=O)cc1 (stereo not given) | 5.4*
Cc1ccc(CN2C(=O)CSC2c2cccc(Br)c2)cc1 (stereo not given) | 0.26
O=C(CSc1nnc2scc(-c3ccccc3)n12)c1ccc(Cl)cc1 | 0.3
COc1ccccc1N1CCN(C(=O)c2cc(C)on2)CC1 | -0.05
CCN(CC)CCCNC(=O)c1sc2ccccc2c1Cl | -0.79
O=C(Nc1ccc2ccccc2n1)C1CCCCC1 | 5.1*
Cc1[nH]c2ccccc2c1C(=O)CSc1nnc(C)n1-c1ccccc1 | 2.8
CC1CCC2C(=O)N(c3ccc(O)cc3)C(=O)C2C1 (stereo not given) | 1.2
CCCCSC1=C(C#N)C(=O)NC(CCC)S1 (stereo not given) | 5.4*
SMILES | Dicer inh
C=CCNC(=S)NNC(=O)c1ccc2ncccc2c1 | -0.17
Cc1cccn2cc(-c3ccc(NS(=O)(=O)c4ccccc4)cc3)nc12 | 1.5
CC1=C(C(=O)OCCOC(C)C)C(c2ccc(F)cc2)C2=C(CC(c3cccs3)CC2=O)N1 (stereo not given) | 2.4
O=C1CC(c2ccccc2)CC2=C1C(c1ccc(F)c(F)c1)Nc1ccccc1N2 (stereo not given) | 4.6*
CCOc1ccc(C(=O)CC2(O)C(=O)N(CCc3ccccc3)c3ccc(Br)cc32)cc1 (stereo not given) | 1.8
Cn1c(Oc2ccc(Br)cc2)nc2c1c(=O)n(Cc1ccc(Br)cc1)c(=O)n2C | 1.2
COC(=O)c1ccc(C2c3c(oc4cc(C)c(C)cc4c3=O)C(=O)N2c2ccc(C)cn2)cc1 (stereo not given) | 0.19
O=C(CCc1ccccc1)NNc1ccccc1C(F)(F)F | -1.6
CCOC(=O)c1ccc(-n2c(=S)[nH]c3ccccc32)cc1 | 0.48
Cc1cc(Oc2ccc(C(F)(F)F)cc2[N+](=O)[O-])c2c(Cl)ccc(C)c2n1 | -0.58
O=C(Oc1cccc2cccnc12)c1ccc2c(c1)-c1ccccc1C2=O | -0.05
CN(C)c1ccc(NC2CC(=O)N(c3ccc(F)cc3)C2=O)cc1 (stereo not given) | -1.6
O=[N+]([O-])c1ccc2c(c1)ncn2-c1ccccc1 | 1.7
COc1cc(C2Nc3ccccc3NC3=C2C(=O)CC(c2ccc(OC)c(OC)c2)C3)ccc1O (stereo not given) | -0.72
O=S(=O)(Cc1ccccc1)C1CCCCC1O (stereo not given) | 3.1*
CCOC(=O)c1c(NC(=S)N2CCN(C)CC2)sc(C)c1C | -1.9
CCCCOC(=O)C1=C(C)NC2=C(C(=O)CC(C)(C)C2)C1c1ccc(N(C)C)cc1 (stereo not given) | 2.7
O=c1c(NC2CCCCC2)c(NC2CCCCC2)c1=O | 5.9*
CC1CC(NC(=S)NCc2csc3ccccc23)CC(C)(C)C1 (stereo not given) | -1
O=C1c2ccccc2-c2ccc(C(=O)N3CCOCC3)cc21 | 4.1*
COc1ccccc1Nc1nc(-c2c(C)nc3ccccn23)cs1 | 0.77
COc1ccc(-c2nc(-c3cccnc3)no2)cc1 | 1.8
Cn1nc([N+](=O)[O-])nc1Sc1nnc(-c2ccco2)o1 | 0.36
CC(C)CC(NC(=O)Cc1ccsc1)C(=O)NNS(=O)(=O)c1ccc(Cl)cc1 (stereo not given) | 12*
COc1cccc2c1c(NC(=O)Nc1ccc(OCc3ccccc3)cc1)nn2C | -2.5
SMILES | Dicer inh
COC(=O)C1=C(C)NC2=C(C(=O)CCC2)C1c1ccc(CN2C(=O)c3ccccc3C2=O)o1 (stereo not given) | 0.61
CC1=C(C)CC2C(=O)N(c3ccccc3F)C(=O)C2C1 (stereo not given) | 4.9*
O=C1OC(c2ccccc2)(c2ccccc2)c2ccccc21 | -0.69
O=C1Sc2ccc(S(=O)(=O)Nc3ccc(Br)cc3)c3cccc1c23 | 3.3*
COc1ccc(-c2ccc(=O)[nH]n2)cc1 | 1.2
CC1=C(C(=O)OCC2CCCO2)C(c2cccc(Br)c2)C2=C(CCCC2=O)N1 (stereo not given) | 1.5
c1ccc(C2CC(c3ccco3)n3ncnc3N2)cc1 (stereo not given) | 0.17
COc1ccc(C(=O)COC(=O)c2ccc(N3C(=O)C4CC=CCC4C3=O)cc2)cc1 (stereo not given) | 0.35

Source: PubChem BioAssay
